Measured values: PubChem BioAssay (NCI)
Compounds without any hit were thinned out: in the full panel of roughly 83,000, 20% have a hit.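 In brief: 96-well plates, 48 h treatment, single concentration, percent growth endpoint.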 Values without a mark were called inactive. Activity calls are given as the source filed them. How the source made its calls: active means growth percent below 10; inactive means the rest.

Columns and labels:
Test in all cases: NCI-60 one-dose screen, 48 h (100 = growth as untreated, 0 = no growth, -100 = all killed)
Conditions in all cases: 10 µM
[1] = system: EKVX NSCLC
[2] = system: SN12C renal
[3] = system: UO-31 renal
[4] = system: TK-10 renal
[5] = system: ACHN renal
[6] = system: CAKI-1 renal
[7] = system: CCRF-CEM leukemia
[8] = system: MOLT-4 leukemia
[9] = system: SR leukemia
[10] = system: OVCAR-8 ovarian
[11] = system: OVCAR-5 ovarian
[12] = system: OVCAR-4 ovarian
[13] = system: SK-OV-3 ovarian
[14] = system: IGROV1 ovarian
[15] = system: OVCAR-3 ovarian
[16] = system: HS 578T breast
[17] = system: T-47D breast
[18] = system: RPMI-8226 leukemia
[19] = system: NCI/ADR-RES ovarian
[20] = system: A498 renal

SMILES | growth [1] | growth [2] | growth [3] | growth [4] [%] | growth [5] [%] | growth [6] | growth [7] | growth [8] | growth [9] | growth [10] | growth [11] [%] | growth [12] | growth [13] | growth [14] | growth [15] | growth [16] [%] | growth [17] | growth [18] | growth [19] | growth [20] [%]
O=C1c2ccc3c4c(ccc(c24)C(=O)N1CCNCc1ccccc1)C(=O)N(CCNCc1ccccc1)C3=O | -65.6% (active) | -47.3% (active) | -59% (active) | 63.4 | 85.4 | -56.2% (active) | -6.55% (active) | -9.12% (active) | -8.22% (active) | 2.34% (active) | 132 | -97.8% (active) | 109% | -75.7% (active) | -62.6% (active) | 102 | -27.2% (active) | – | – | –
COc1cc([C@@H]2c3cc4c(cc3C(Br)[C@H]3COC(=O)[C@H]23)OCO4)cc(OC)c1OC (stereo not given in full) | 22% | 31% | 8.5% (active) | 54.2 | 22.5 | 12.3% | -15.5% (active) | – | – | -27.5% (active) | 24.7 | 17.3% | -18.4% (active) | -21% (active) | -81.5% (active) | – | 31.3% | -25.8% (active) | -45.9% (active) | –
CC(C)(C)c1ccc(N2CSC(=S)N(c3ccc(C(C)(C)C)cc3)C2)cc1 | 84.1% | 99.6% | 79.4% | 111 | 89 | – | 88.5% | 100% | 112% | 107% | 101 | 98.3% | 94.1% | 55.3% | 109% | 112 | 81.4% | 76.5% | 96.1% | 107
Nc1nc(N)c2c(ccc3nccc32)[nH]1 | 51.6% | 94% | 39.3% | 92.1 | 42.7 | – | 27.9% | 33.9% | 28.5% | 26.2% | 65.2 | 66.1% | 58.8% | – | 75.5% | 89.5 | 73% | 43.2% | 53.1% | 79.4
Cc1cc(N(CCCNc2ccnc3cc(Cl)ccc23)Cc2cccs2)nc(Cl)n1 | 48% | 58.4% | 27.8% | 50.4 | 56.7 | – | 42% | 11.2% | 0.473% (active) | 44.7% | 69.1 | 31.8% | 42.4% | – | 55.7% | 65.4 | 22.1% | -6.73% (active) | 36.4% | 28.5
CCCCOc1ccc(NC(=O)Nc2nnc(C)s2)cc1 | 99.6% | 93.3% | 87% | 118 | 94.5 | – | 72.9% | 90.4% | 101% | 90.5% | 102 | 100% | – | 91.6% | 120% | 116 | 77.9% | 80.8% | 93.3% | 108
CC(C)=CCc1cc(O)cc2c1OC(C=C(C)C)C1=C2C(=O)C2=C(C1=O)S(=O)(=O)CCN2 (stereo not given) | 50.2% | -44.1% (active) | 54% | 122 | 73.1 | – | -11.9% (active) | -43.2% (active) | 3.79% (active) | 10.8% | 152 | 5.54% (active) | 84.7% | -0.954% (active) | 0.638% (active) | 70.3 | -0.36% (active) | 51.4% | 91.7% | 103
COc1ccc(C2CC(c3ccc(N(C)C)cc3)=NN2c2ccc(S(N)(=O)=O)cc2)cc1 (stereo not given) | 28.4% | 49.4% | 32% | 44.9 | 35.2 | 48.2% | 49.4% | – | – | 42.3% | 84.3 | 48.6% | 70.3% | 56.6% | 54.7% | 96.7 | 36.9% | 34.1% | – | –
ClCC#CCSc1ncnc2c1ncn2CC#CCCl | 10.5% | 20.2% | 2.36% (active) | 71.1 | 11.7 | – | 14.9% | 15.4% | 14.6% | 24.4% | 14.1 | 34.3% | 45.7% | 30.7% | -27.5% (active) | 107 | -23.1% (active) | – | – | –
CC(C)=CCc1cc(O)cc2c1OC(C=C(C)C)C1=C2C(=O)C2=C(NCCS2(=O)=O)C1=O (stereo not given) | -1.26% (active) | -59% (active) | 67.3% | 106 | 26.2 | – | 1.9% (active) | -34.5% (active) | 1.49% (active) | 3.18% (active) | 41.3 | 1.98% (active) | – | -22.3% (active) | -9.92% (active) | 11.2 | -10% (active) | 63.9% | 87.7% | 50.2
Cc1ccc(NC(=O)Nc2nc3ccccc3s2)cc1NC(=O)Nc1nc2ccccc2s1 | 99.1% | 86.9% | 66.8% | 111 | 83.7 | – | 74.2% | 82.4% | – | 50.4% | 104 | 82.3% | 95.8% | – | 96.2% | 77.3 | 80.6% | 42.8% | – | 93
COc1ccc(NC2=NC(C)(CO)CS2)cc1 (stereo not given) | 106% | 91.1% | 77.7% | 110 | 96.7 | – | 89.6% | 96.7% | 126% | 74.3% | 103 | 97.7% | 104% | 87.7% | 112% | 99.3 | 101% | 83.6% | 106% | 94.2
CCCCOC(=O)Oc1ccc(C(=O)Oc2ccc(OCC)cc2)cc1 | 98% | 95.3% | 85.6% | 117 | 90.2 | 87.1% | 8.77% (active) | 111% | – | 99.1% | 94.3 | 87.9% | 111% | 105% | 98.6% | 94.5 | 111% | 74.6% | – | –
O=C(Nc1ccc(Cl)c([N+](=O)[O-])c1)Nc1nc2ccccc2s1 | 76.3% | 65.1% | 83.8% | 112 | 81.8 | – | 49.2% | 79.7% | 113% | 85.3% | 103 | 67.1% | 84.9% | – | 79.5% | 103 | 36.8% | 7.17% (active) | – | 85.7
COC(=O)C1(C)Cc2cc(OC(C)=O)c(OC(C)=O)cc2N1 (stereo not given) | 92.2% | 88.8% | 32.3% | 87.9 | 27.3 | – | 24.1% | 56.6% | 1.05% (active) | 85.2% | 118 | 57.8% | – | 27.1% | 67.2% | 88.7 | 42.6% | 23.6% | 80.6% | 92.8
Clc1cc2c(c(CSc3nc4ccccc4n4cccc34)c1)OCOC2 | 70.6% | 81.5% | 74% | 79.4 | 87.9 | – | 93.7% | 94.8% | 29.2% | 59.3% | 87.2 | 3.98% (active) | 74.9% | – | 72.2% | 91.8 | 2.37% (active) | 49% | 89.5% | 102
Cc1cccc(NC2=C(C#N)C(=O)NC3(CCCC3)S2)c1 | 106% | 97.3% | 93.8% | 107 | 98.2 | – | 90.2% | 98.4% | 94.9% | 100% | 103 | 103% | 103% | 168% | 116% | 103 | 102% | 90% | 100% | 96.9
Nc1ccc2c(c1)Cc1cc(N)c(Br)cc1-2 | 46.8% | 113% | 76.9% | 138 | 87 | 86.6% | 82.1% | 94.1% | – | 102% | 113 | – | 101% | 116% | 115% | 76.7 | 78.5% | – | 90.2% | –
